Screening results: PubChem, National Center for Advancing Translational Sciences (NCATS)
12-LOX inh: Primary qHTS assay for inhibitors of human arachidonate 12S-lipoxygenase (ALOX12): Round 2; Polyunsaturated fatty acid lipoxygenase ALOX12 (Homo sapiens), P18054; purified 12hLO, xylenol orange hydroperoxide absorbance; Potency, µM (top dose mostly 108 µM), without a hit: top-dose activity change, negative = inhibition, most hits filed as inhibitors; 580,000 tested, 1.1% active; further: potency means the concentration at half of the fitted maximal effect
Target sequence (P18054 whole entry, looked up): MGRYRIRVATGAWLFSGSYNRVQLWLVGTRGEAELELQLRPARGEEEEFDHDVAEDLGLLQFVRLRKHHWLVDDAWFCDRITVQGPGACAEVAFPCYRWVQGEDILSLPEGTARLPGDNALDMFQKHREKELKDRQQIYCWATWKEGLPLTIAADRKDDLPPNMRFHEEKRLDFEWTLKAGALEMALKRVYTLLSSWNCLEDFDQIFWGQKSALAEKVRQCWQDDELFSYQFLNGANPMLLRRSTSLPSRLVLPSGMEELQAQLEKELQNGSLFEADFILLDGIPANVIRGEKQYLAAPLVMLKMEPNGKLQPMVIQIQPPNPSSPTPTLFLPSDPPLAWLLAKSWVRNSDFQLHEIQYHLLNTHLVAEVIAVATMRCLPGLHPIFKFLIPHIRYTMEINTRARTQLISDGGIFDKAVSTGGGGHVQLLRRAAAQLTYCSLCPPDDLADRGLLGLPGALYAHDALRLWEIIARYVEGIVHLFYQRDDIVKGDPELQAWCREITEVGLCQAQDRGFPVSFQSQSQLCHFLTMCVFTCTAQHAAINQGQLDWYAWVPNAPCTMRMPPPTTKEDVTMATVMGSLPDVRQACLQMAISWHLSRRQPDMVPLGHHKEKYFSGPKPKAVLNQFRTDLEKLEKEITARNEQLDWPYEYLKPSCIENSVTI
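Hydroperoxide product was detected by ferrous iron/xylenol orange as the 573 to 405 nm absorbance ratio. Arachidonic acid at 40 uM (final) was turned over for 30 min at room temperature by 150 nM human 12hLO, pH 7.0 Hepes buffer, after 15 min compound preincubation.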
DT40 TDP1 no CPT: qHTS for Inhibitors of human tyrosyl-DNA phosphodiesterase 1 (TDP1): qHTS in cells in absence of CPT | Potency, µM (doses to about 46.2 µM), inactives show top-dose activity change, negative = growth inhibition, most hits filed as inhibitors | 420,000 tested, 15% active | AID 686978, 2013 | DT40 Tdp1-/- hTDP1 cells, no CPT, ATP luminescence, 48 h; further: potency means the concentration at half of the fitted maximal effect; nearly all actives have a fitted effect of over 55% in size
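Cells were dispensed at 400 per well, compounds added by pin tool, plates incubated ≥48 hr at 37 °C, then CellTiter-Glo added for 30 min at room temperature before luminescence reading. Line: DT40 Tdp1-/- complemented with hTDP1; camptothecin omitted.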
IL1B secr inh: qHTS for Inhibitors of Inflammasome Signaling: IL-1-beta AlphaLISA Primary Screen. THP-1 LPS/ATP IL-1B secretion, AlphaLISA, 16 h; hits give low values. activity change, % at 57.5 µM. 360,000 tested, 4.7% active. AID 743279, 2014; in the data active means activity change below about -50%; inconclusive means mostly about -30% to -49%
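THP-1 cells pretreated 1 hr with compounds (up to 57.5 uM final), then stimulated with LPS (250 ng/mL final) plus ATP (1.25 mM final); secreted IL-1B measured by AlphaLISA after 16 hr, decreased signal indicating inhibition.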
HT1080 IDH1KD tx: qHTS for induction of synthetic lethality in tumor cells producing 2HG: qHTS for the HT-1080-IDH1KD cell line; HT-1080 IDH1 knockdown viability, ATP luminescence, 48 h; Potency, µM (titrated, usually from 46.1 µM), for inactives: top-dose activity, negative = toxicity, hits mostly cytotoxic; 360,000 tested, 2% active;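 further: potency means the concentration at half of the fitted maximal effect; 0% = DMSO wells and -100% = cell-free medium wells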
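Assay cells: HT-1080 with IDH1 knockdown, 750 per well, RPMI/5% FBS. Exposure: 48 h at 37 °C following 2 h pre-incubation. Read: CellTiter-Glo luminescence; fitted concentration-response, curve class assigned.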
TDP1 cell CPT: qHTS for Inhibitors of human tyrosyl-DNA phosphodiesterase 1 (TDP1): qHTS in cells in presence of CPT | Potency, µM (doses to about 46.2 µM), without a hit: top-dose activity change, negative = growth inhibition, usual class: inhibitors | chicken DT40 Tdp1-/-;hTDP1 cells + 20 nM CPT, ATP luminescence, 48 h | 420,000 tested, 12% active; further: potency means the concentration at half of the fitted maximal effect; nearly all actives have a fitted effect of over 55% in size
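Cell growth measured by CellTiter-Glo luminescence after a minimum 48 h, 37 C compound exposure with 20 nM CPT in Tdp1-knockout DT40 cells stably expressing hTDP1, seeded 400/well; qHTS titration format.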
HT1080NT lethal: qHTS for induction of synthetic lethality in tumor cells producing 2HG: qHTS for the HT-1080-NT fibrosarcoma cell line. HT-1080-NT fibrosarcoma viability, CellTiter-Glo ATP luminescence, 48 h. Potency, µM (titrated, usually from 46.1 µM), inactives show top-dose activity, negative = less viability, most hits filed as cytotoxic. 360,000 tested, 1.6% active;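 further: NT is the 2HG producing partner of a matched IDH1 knockdown line; potency means the concentration at half of the fitted maximal effect; 0% = DMSO-treated cells and -100% = media-only wells without cells; nearly all actives have a fitted effect of over 55% in size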
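Viability of the 2HG-overproducing fibrosarcoma line after 48 hours of compound exposure at 37 degrees C was determined by luminescence with CellTiter-Glo, and concentration-effect curves were then fitted and categorized.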
Starred values were filed as active, the others as inactive; [ ] = remark or other dose. The full list was thinned out, with hits kept by preference. Unless noted, the call rests on the fitted dose curve; in most records, active means well fitted curve in the direction sought with a large enough effect; inconclusive means small, poorly fitted or top-dose-only effect, or another doubt; inactive means no such curve, though single readings can be large; an effect the other way counts as inactive or inconclusive. Unless noted, on the % scale 0 is the no-effect control and ±100 the full control effect.

Nn1cnc2c(c1=O)C1(CCCCC1)Cc1ccccc1-2 was read as 12-LOX inh -12%, DT40 TDP1 no CPT 8.2µM*, IL1B secr inh 0, HT1080 IDH1KD tx -10%, TDP1 cell CPT 9.2µM* and HT1080NT lethal -10%.
Screening Nc1nc2c(s1)C(c1ccc(F)cc1F)CC(=O)N2 (stereo not drawn) returned 12-LOX inh 13µM*.
O=C(N/N=C/c1ccco1)c1ccccc1OCc1ccc(Br)cc1 was read as 12-LOX inh -15%, DT40 TDP1 no CPT 23µM*, IL1B secr inh -5, HT1080 IDH1KD tx -22%, TDP1 cell CPT 21µM* and HT1080NT lethal -13%.
`C#CCNC(=O)CC[C@@H]1CNC(=O)[C@@H]2C[C@H](NC(=O)Nc3ccc(F)cc3F)CN12` gave 12-LOX inh 5%[176 µM].
Screening CCN(CC)c1cc(CCC(=O)N(C)Cc2ccccc2)ccn1 returned 12-LOX inh 14%.
`CCOc1ccc(-c2noc(CSc3nnc(-c4ccccc4)n3-c3ccccc3)n2)cc1` gave 12-LOX inh -16%, DT40 TDP1 no CPT 12µM* and TDP1 cell CPT 21µM*.
Screening CC(C)CC(=O)c1sc(Nc2ccccc2)nc1N returned 12-LOX inh -6%.
For CCCCCc1ccc(-c2cn(CCCOCc3ccccc3)nn2)cc1 the results were 12-LOX inh 8%, DT40 TDP1 no CPT 22µM*, IL1B secr inh -15, HT1080 IDH1KD tx 13%, TDP1 cell CPT inconclusive and HT1080NT lethal 15%.
CC1Cc2cc(S(=O)(=O)CCC(=O)NCc3ccco3)ccc2N1C(=O)C1CC1 (stereo not drawn) was read as 12-LOX inh 3%, DT40 TDP1 no CPT 2.9µM*, IL1B secr inh 0, HT1080 IDH1KD tx inconclusive, TDP1 cell CPT 6.5µM* and HT1080NT lethal inconclusive.
CC1(c2ccccc2)CC(C)(C)n2c(O)c(C3=NC(=S)NC3=O)c3cccc1c32 (stereo not drawn) was read as 12-LOX inh 0%, DT40 TDP1 no CPT 23µM*, IL1B secr inh 34, HT1080 IDH1KD tx -1%, TDP1 cell CPT inconclusive and HT1080NT lethal 1%.
Cc1cc(C)c(C#N)c(=N)o1 was read as 12-LOX inh inconclusive, DT40 TDP1 no CPT 26µM*, IL1B secr inh 0, HT1080 IDH1KD tx 0%, TDP1 cell CPT 21µM* and HT1080NT lethal -4%.
For CC1=C(C(=O)N2CCOCC2)CC(CC(=O)NCC2CCCCC2)C(=O)N1Cc1ccc(C(C)(C)C)cc1 (stereo not drawn) the results were 12-LOX inh -5%, DT40 TDP1 no CPT inconclusive, IL1B secr inh -53*, HT1080 IDH1KD tx inconclusive, TDP1 cell CPT 18µM* and HT1080NT lethal inconclusive.
